Bioassay records as filed in PubChem.
RORgamma inh = ROR gamma (mouse) transcription inhibition. P51450. Drosophila S2 Gal4-RORgamma UAS-luciferase reporter, 20 h. Potency, µM (top dose mostly 53.6 µM), most hits filed as inhibitors. hit rate 5.4% among 310,000. AID 2551; also: nearly all actives have a fitted effect of over 60% in size
Target sequence (P51450 whole entry, looked up, the tested form may be a part): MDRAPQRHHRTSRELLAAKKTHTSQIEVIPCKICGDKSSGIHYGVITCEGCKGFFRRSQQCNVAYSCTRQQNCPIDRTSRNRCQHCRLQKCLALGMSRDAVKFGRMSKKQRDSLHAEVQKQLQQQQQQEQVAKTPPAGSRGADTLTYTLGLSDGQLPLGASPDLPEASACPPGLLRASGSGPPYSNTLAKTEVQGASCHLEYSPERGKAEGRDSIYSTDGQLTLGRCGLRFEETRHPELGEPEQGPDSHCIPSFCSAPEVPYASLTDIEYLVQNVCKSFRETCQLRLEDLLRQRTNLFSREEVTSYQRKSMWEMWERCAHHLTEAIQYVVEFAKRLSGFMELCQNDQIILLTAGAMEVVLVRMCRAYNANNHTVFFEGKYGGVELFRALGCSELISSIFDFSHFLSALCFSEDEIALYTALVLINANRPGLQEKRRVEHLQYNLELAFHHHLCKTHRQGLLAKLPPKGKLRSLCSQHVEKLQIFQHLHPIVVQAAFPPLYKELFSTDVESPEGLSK
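ROR gamma transcriptional activity was tracked as Gal4-UAS luciferase output in stably transfected Drosophila Schneider cells, with compound added 1 hr before 700 uM copper sulfate induction and a 20 hr ambient-temperature incubation.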
IL1B secr inh = inhibitors of inflammasome signaling (IL-1 beta secretion); THP-1 LPS/ATP IL-1B secretion, AlphaLISA, 16 h; active compounds read low; activity change, % at 57.5 µM; hit rate 4.7% among 360,000; in the data active = activity change below about -50%; inconclusive = mostly about -30% to -49%
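THP-1 cells pretreated 1 hr with compounds (up to 57.5 uM final), then stimulated with LPS (250 ng/mL final) plus ATP (1.25 mM final); secreted IL-1B measured by AlphaLISA after 16 hr, decreased signal indicating inhibition.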
Gal4-VP16 FLuc = counter-screen for ROR gamma inhibitors: Gal4-VP16 reporter; hit rate 3.5% among 310,000; AID 2546; Potency, µM (titrated, usually from 53.6 µM), hits mostly inhibitors; Drosophila S2 Gal4-VP16 UAS-luciferase, luminescence, 20 h;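 also: Gal4-VP16 expression switched on by copper sulfate through the metallothionein promoter; nearly all actives have a fitted effect of over 50% in size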
MCF10A rereplic = inducers of DNA re-replication in MCF 10A breast cells; AID 624296; MCF 10A DNA re-replication, Hoechst nuclear intensity, 48 h; hit rate 2.9% among 350,000; Potency, µM (doses to about 46.1 µM), usual class: activators; also: nearly all actives have a fitted effect of over 50% in size
SW480 rerep = induces DNA re-replication in SW480 colon adenocarcinoma cells; SW480 DNA re-replication, Hoechst DNA content imaging, 48 h; AID 624297; hit rate 1.8% among 340,000; Potency, µM (series often up to 46.1 µM), most hits filed as activators; also: nearly all actives have a fitted effect of over 55% in size
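Compounds, transferred as 23 nL by pin tool, were incubated with cells for 48 hr; DNA content per nucleus was then quantified by Hoechst staining and fluorescence plate imaging.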
A number is an active result; 0 = inactive; ? = inconclusive; - = not tested or not shown; ! = a repeat was not active; [ ] = dose if it differs, or a comment. Shown are actives, neighbours in structure and some others; about 11% of the full set was active somewhere. Unless noted, calls follow the shape of the dose curve; as a rule, active = well fitted curve in the direction sought with a large enough effect; inconclusive = small, poorly fitted or top-dose-only effect, or another doubt; inactive = no such curve, though single readings can be large; an effect the other way counts as inactive or inconclusive.

SMILES | RORgamma inh | IL1B secr inh | Gal4-VP16 FLuc | MCF10A rereplic | SW480 rerep
O=C(Nc1nc2ccccc2n1CCN1CCCCC1)C1CCCCC1 | 2µM | 0 | 7.08µM | 0 | 0
COc1ccc(C(=O)N2CCC[C@@]3(CCN(C)C3)C2)cc1 | 0 | - | 0 | - | -
O=C(c1cccc(F)c1)N1CCC2(CCCN(c3ccccn3)C2)CC1 | 0 | - | 0 | - | -
CCOC(=O)C1(Cc2cccc(Cl)c2)CCCN(C(=O)c2ccoc2C)C1 (stereo not given) | 0 | -101 | 0 | ? | 16µM
CCc1cccc(NC(=S)N2CCC(c3ccccc3)C2)c1 (stereo not given) | 7.1µM | 0 | 10µM | 0 | 0
Cc1cc(NC(=O)c2ccc(F)cc2)n(CCOC(=O)c2ccc(F)cc2)n1 | ? | 0 | 0 | 0 | 0
O=c1c2ccccc2nc(/C=C/c2ccc([N+](=O)[O-])cc2)n1CCCO | 0 | - | 0 | 0 | 0
COC(=O)CSc1nc2cc(C)ccc2cc1C#N | 0 | 0 | 0 | 0 | 0
COc1cccc(-c2cc(=O)c3cc(NC(=O)c4ccc(Cl)cc4)ccc3[nH]2)c1 | 0 | 0 | 0 | ? | ?
CC1(C)SC2C(N3C(=O)C(c4ccccc4)NC3(C)C)C(=O)N2C1C(=O)O (stereo not given) | 0 | - | 0 | 0 | 0
COc1ccc(/C(O)=C2/C(=O)C(=O)N(CCCN3CCOCC3)C2c2ccc(Cl)cc2)cc1 (stereo not given) | - | 0 | - | - | -
Cc1ccccc1C(=O)NC(=S)Nc1ccccc1C(F)(F)F | 0.794µM | 0 | ? | 0 | 0
O=c1cc(-c2ccc(F)cc2F)[nH]c2ccccc12 | 8.91µM! | - | 0 | 0 | 0
O=C(CCCN1C(=O)/C(=C\c2ccco2)SC1=S)Nc1ccc(O)cc1C(=O)O | 11µM | 0 | 14µM | 0 | 0
NC1=NC(=Nc2ccc(S(=O)(=O)N3CCOCC3)cc2)c2ccccc21 | 0 | -50.8 | 0 | ? | ?
CN(CCCC(=O)Nc1ccc(OC(F)F)cc1)S(=O)(=O)c1ccc(F)cc1 | 0 | 0 | 0 | ? | 0
Cc1ccc(-n2cc(CN3CCCN(C=O)CC3)c(-c3ccc(F)cc3)n2)cc1 | 0 | ? | 0 | 0 | 0
CCn1c(/C=C/c2cc(Br)ccc2O)nc2ccccc2c1=O | ? | -58 | 0 | 16µM | ?
O=C(Nc1ccc(Cl)c(Cl)c1)c1ccc(Cn2cc(Cl)cn2)cc1 | ? | 0 | ? | ? | 0
CC(C)N=C1NN=C(c2cccs2)CS1 | 12.6µM | 0 | 0 | 0 | 0
O=C(Nc1cccc(Br)c1)c1ccc2c(c1)SC1=NS(=O)(=O)CCN12 | - | -61.7 | - | 0 | 0
CCCc1cc(CN(C)C(=O)CC2C(=O)NCCN2Cc2ccccc2C)[nH]n1 (stereo not given) | 0 | 0 | 0 | 0 | 0
CC[C@@H](C)[C@@H](CO[C@@H](Cc1ccccc1)C(=O)N[C@@H](CCS(C)(=O)=O)C(=O)OC(C)C)NC[C@@H](N)CS | 0 | - | 0 | - | -
Cc1nnc(SCC(=O)NCC2CCCO2)n1Cc1ccccc1 (stereo not given) | - | 0 | - | 0 | 0
C=C1CC2C(CCC3(C)C2CCC3(O)C(C)=O)C2(C)CCC(=O)C=C12 (stereo not given) | 0 | -92.0 | 0 | 23.1µM | 0[9.22 µM]
SMILES | RORgamma inh | IL1B secr inh | Gal4-VP16 FLuc | MCF10A rereplic | SW480 rerep
COc1cc(/C=C2/CCCC(C(=O)C(F)(F)F)=C2O)ccc1O | ? | 0 | 0 | 0 | 0
Cc1c(CCC(=O)O)c(=O)oc2cc3occ(-c4ccc(F)cc4)c3cc12 | 2.8µM | 0 | ? | 0 | 0
O=C(Nc1ccc(-c2nc3ccccc3o2)cc1)c1ccc(N2CCOCC2)c([N+](=O)[O-])c1 | ? | 0 | 10µM | 0 | ?
Cn1nnc2cc(C(=O)Nc3ccc4ccccc4c3)ccc21 | 0 | 0 | 0 | 0 | 0
COc1cccc(NC(=O)CN(C)C(=O)CSCC(=O)Nc2ccc(C)cc2)c1 | - | 0 | - | 0 | ?
Cn1c(-c2ccc3c(c2)OCO3)cc(=O)c2ccccc21 | 0 | 0 | 0 | 0 | 0
O=C(c1ccc(Br)cc1)N(Cc1nc2ccccc2c(=O)[nH]1)C1CCCC1 | 15.8µM | ? | ? | 0 | ?
Cc1c(C(=O)C(=O)N2CC=C(c3ccccc3)CC2)c2ccccc2n1C | ? | 0 | 0 | 2.3µM | 7.3µM
CCOC(=O)C1=C(C)NC(=S)N(C(C)=O)C1c1ccc(OC)c(OC)c1 (stereo not given) | ? | 0 | 0 | ? | 0
CC(=O)N1CCCN(Cc2cn(-c3ccc(C)cc3)nc2-c2ccc(F)cc2)CC1 | 0 | -78 | 0 | ? | 0[1.84 µM]
Cc1c(OCC(=O)C(C)(C)C)ccc2c(-c3ccccc3)cc(=O)oc12 | ? | -64 | 0 | ? | 0
COc1ccc(NC(=O)c2nc[nH]c2C(=O)N[C@@H](C)c2ccccc2)cc1 | 6.31µM | 0 | 8.91µM | ? | 0
COCCCNC(=S)Nc1ccccc1C | ? | 0 | 0 | ? | 0
Cc1ccc(C(=O)Nc2ccc(N3CCOCC3)cc2)cc1 | 0 | 0 | 0 | 0 | 0
Nc1ccc(N=Nc2ccccc2)c(N)c1 | 0 | - | 0 | - | -
CCN(CC)CCC(=O)N1C/C(=C/c2ccccc2)C(=O)/C(=C\c2ccccc2)C1 | - | -99.2 | - | ? | ?
CC(=O)NC(Cc1ccccc1)C(=O)OCC(=O)c1ccc(Cl)cc1 (stereo not given) | 0 | 0 | 0 | 0 | 0
COc1ccccc1CC1(C)C(=O)Nc2ccc(S(=O)(=O)NC3CCCCC3)cc21 (stereo not given) | - | 0 | - | - | -
COc1cccc(C2=CC(c3cccc(OC)c3OC)n3nnnc3N2)c1 (stereo not given) | 3.2µM | 0 | 0 | 8.9µM | 0[9.22 µM]
CC1CCCCC1NC(=O)/C(C#N)=C/c1ccc(F)c(F)c1 (stereo not given) | ? | 0 | ? | 0 | ?
Cc1nc(N2CCN(C)CC2)c2sc(=S)n(-c3ccccc3)c2n1 | 0 | 0 | 0 | 0 | 0
CCCCn1c(N)c(N(CC(C)C)C(=O)C2CCN(S(=O)(=O)c3ccc(C)cc3)CC2)c(=O)[nH]c1=O | - | 0 | - | 0 | 0
CCOC(=O)c1sc2nc(C)nc(NCc3ccc(Cl)cc3)c2c1C | ? | -67 | 0 | 0 | 0
Cc1ccc(NC(=O)c2ccc(OC(=O)c3ccco3)cc2)cc1 | 0 | 0 | 0 | 20.6µM | ?
C/C(=N\NC(=O)c1ccc(N2CCCC2=O)cc1)c1ccccc1 | 0 | 0 | 0 | 0 | 0
SMILES | RORgamma inh | IL1B secr inh | Gal4-VP16 FLuc | MCF10A rereplic | SW480 rerep
Nc1cccnc1Sc1ccc([N+](=O)[O-])cn1 | 3.98µM | 0 | ? | 0 | ?
Cc1nn(Cc2ccc(C(=O)N3CCN(C(=O)c4ccco4)CC3)o2)c(C)c1[N+](=O)[O-] | 0 | 0 | 0 | 0 | 0
CN(C(=O)c1ccc(NC(=O)Cc2cccc(NC(=O)C3CCCN(C(=O)C4CCC4)C3)c2)cc1)C1CCCC1 (stereo not given) | - | 0 | - | ? | ?
COc1ccc(-n2c(SCCNCCO)nc3sc4c(c3c2=O)CCCC4)cc1 | 0 | -75 | 0 | ? | ?
CCc1n[nH]c(=S)n1/N=C/c1ccccn1 | 0 | 0 | 0 | 0 | 0
CCCCCCCCCNC(=O)[C@H](NC(=O)COc1ccccc1)[C@@H]1NC(C(=O)OC)C(C)(C)S1 (stereo not given in full) | - | 0 | - | 6.5µM | 0
COc1cc(NC(=S)NCCCN(C)C)c(OC)cc1NC(=O)c1ccco1 | 0 | 0 | 0 | 0 | 0
CC1=CC(=O)C(C(C)C)=C/C1=N\OC(=O)c1cccc2nc(C)oc12 | 0 | 0 | 0 | 0 | 0
COCCCNC(=S)NNC(=O)c1cc(-c2ccncc2)nc2ccccc12 | ? | 0 | ? | 0 | 0
